The text below walks through data of PubChem BioAssay (NCATS).

Experiment [1] can be described thus: Natriuretic polypeptide receptor (hNpr1) antagonism - Pilot counterscreen GloSensor control cell line (AID 1347045; calls by dose curve; also: series mostly up to about 38 µM). The gist of the method:
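The SNP-driven cGMP luminescence signal (50 uM, 20 min, room temperature) was measured in GloSensor HEK293 control cells. Compounds were tested as a LOPAC titration series and preincubated for 30-50 min.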
A general note: The purpose of a counterscreen is to sort out artefacts and off-target activity.

The target of experiment [2] is Atrial natriuretic peptide receptor 1 (Homo sapiens) (UniProt P16066). Kind of experiment: Natriuretic polypeptide receptor (hNpr1) antagonism - Pilot screen (AID 1347049; calls by dose curve;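 also: HEK293 cells with hNpr1 and GloSensor cGMP luciferase stimulated by 0.1 nM hNppA; agonist-evoked cGMP luminescence read 20 min after hNppA addition; series mostly up to about 58 µM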). A digest of the protocol:
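Cells expressing receptor plus cGMP biosensor are seeded and incubated overnight at 37C, then loaded with GloSensor reagent (2% final) at room temperature for 2 h. Library compounds go on for 30 min. A pre-read precedes agonist (hNppA, 0.1 nM final) and a 20-min readout.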

Experiment [3] deals with Atrial natriuretic peptide receptor 2 (Homo sapiens) (UniProt P20594). Nature of the experiment: Natriuretic polypeptide receptor (hNpr2) antagonism - Pilot subtype selectivity assay (AID 1347050; calls by dose curve; also: potency is read from the fitted curve at half-maximal effect). The gist of the method: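 Read-out: GloSensor luminescence (CCD imager), baseline vs post-stimulation. HEK293 cells expressing hNpr2; compounds pre-incubated 30-50 min at ambient temperature; hNppC 1 nM final, 20 min.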

A short description of experiment [4]: NS1 protein of Zika virus - qHTS assay to identify small molecule inhibitors in human HEK 293 cells (AID 1347053). Also: nearly all actives have a fitted effect of over 55% in size. Also: potency is read from the fitted curve at half-maximal effect. A digest of the protocol:
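Readout was TR-FRET using paired anti-NS1 antibodies after 24 h infection of HEK 293 cells with ZIKV MR766 (MOI = 0.5). Compound preceded virus by 1 h; reduced signal reflects lower NS1 expression.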
In general terms: Quantitative high-throughput screening tests each substance at several concentrations.

Experiment [5] deals with T1, Tyrosine-protein phosphatase non-receptor type substrate 1 (Homo sapiens) + Leukocyte surface antigen CD47 (Homo sapiens) (UniProt P78324+Q08722). Nature of the experiment: CD47-SIRPalpha protein protein interaction - LANCE assay qHTS validation (AID 1347057; active = well fitted curve in the direction sought with a large enough effect in the signal ratio, with a control signal flat, not every such curve was filed as active; the % refers to the signal ratio; also: series mostly up to about 38 µM). A digest of the protocol: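 Inhibition of soluble CD47/SIRPalpha ectodomain association by titrated compounds, measured as 665/615 nm time-resolved FRET ratio after sequential 30 min room-temperature incubations.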

Experiment [6] deals with T1, Tyrosine-protein phosphatase non-receptor type substrate 1 (Homo sapiens) + Leukocyte surface antigen CD47 (Homo sapiens). Nature of the experiment: CD47-SIRPalpha protein protein interaction - HTRF assay qHTS validation (AID 1347058; active = well fitted curve in the direction sought with a large enough effect in the signal ratio, not every such curve was filed as active; the % refers to the signal ratio; also: series mostly up to about 38 µM). The gist of the method:
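Soluble extracellular domains (6His-CD47, Avi-tag-biotinylated SIRPalpha) in PBS pH 7.4 with 0.05% IGEPAL CA-630. Compounds were preincubated 30 min at RT with CD47 and anti-His-Eu, then SIRPalpha and SAV-XL665 were added. TR-FRET 665/615 ratio.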
In general terms: TR-FRET usually uses a lanthanide donor and a delayed reading to cut background.

Experiment [7] shares this target. Kind of experiment: CD47-SIRPalpha protein protein interaction - Alpha assay qHTS validation (AID 1347059).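 Also: bead proximity luminescence from CD47 binding SIRPalpha after compound preincubation with SIRPalpha.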 A digest of the protocol: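 In PBS (pH 7.4) with 0.05% IGEPAL CA-630, compound is preincubated with biotin-Avi-SIRPalpha ectodomain before His-CD47 ectodomain and affinity beads are added. Light-protected room-temperature incubations; AlphaScreen readout.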

The target in experiment [8] is Parathyroid hormone/parathyroid hormone-related peptide receptor (Homo sapiens) (UniProt Q03431). Nature of the experiment: qHTS for PTHR1 Agonists: Optimization Screen against the NCGC LOPAC library (AID 1347079).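 Also: GloSensor cAMP luminescence in HEK-293 GP2 cells expressing human PTHR1 with IBMX.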 Also: potency is read from the fitted curve at half-maximal effect. The gist of the method:
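Signal increase flags agonism. GP2 cells, derived from HEK-293, express human PTHR1 and a GloSensor cAMP construct.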

Experiment [9] in a line: qHTS of pediatric cancer cell lines to identify multiple opportunities for drug repurposing: Primary screen for TC32 cells (AID 1347089). Also: nearly all actives have a fitted effect of over 60% in size. Also: potency is read from the fitted curve at half-maximal effect. The gist of the method:
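In the primary qHTS, MIPE compounds were tested at 11 concentrations (0.78 nM to 46 µM) and NPC compounds at 8 (0.59 nM to 46 µM) on TC32 cells for 48 h. CellTiter-Glo luminescence gave viability.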

Experiment [10] in a line: qHTS of pediatric cancer cell lines to identify multiple opportunities for drug repurposing: Primary screen for DAOY cells (AID 1347090). Also: nearly all actives have a fitted effect of over 55% in size. Also: potency is read from the fitted curve at half-maximal effect. The gist of the method: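 Eight- or eleven-point concentration series, 48 h treatment at 37 degrees C in growth media; readout CellTiter-Glo luminescence. Potency and efficacy were taken from the concentration-response curves.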

“And” between values parts separate entries of the source, which are not always exact repeats. Equal values may be shown once. Results filed as inconclusive are left out. Some structures have more than one record in an assay (separate samples or runs), and their calls can disagree. The source made the active and inactive calls. Unless noted, calls follow the shape of the dose curve; as a rule, active = well fitted curve in the direction sought with a large enough effect; inconclusive = small, poorly fitted or top-dose-only effect, or another doubt; inactive = no such curve, though single readings can be large; an effect the other way counts as inactive or inconclusive.

Chain of Atrial natriuretic peptide receptor 1 (Homo sapiens) (P16066 whole entry, looked up): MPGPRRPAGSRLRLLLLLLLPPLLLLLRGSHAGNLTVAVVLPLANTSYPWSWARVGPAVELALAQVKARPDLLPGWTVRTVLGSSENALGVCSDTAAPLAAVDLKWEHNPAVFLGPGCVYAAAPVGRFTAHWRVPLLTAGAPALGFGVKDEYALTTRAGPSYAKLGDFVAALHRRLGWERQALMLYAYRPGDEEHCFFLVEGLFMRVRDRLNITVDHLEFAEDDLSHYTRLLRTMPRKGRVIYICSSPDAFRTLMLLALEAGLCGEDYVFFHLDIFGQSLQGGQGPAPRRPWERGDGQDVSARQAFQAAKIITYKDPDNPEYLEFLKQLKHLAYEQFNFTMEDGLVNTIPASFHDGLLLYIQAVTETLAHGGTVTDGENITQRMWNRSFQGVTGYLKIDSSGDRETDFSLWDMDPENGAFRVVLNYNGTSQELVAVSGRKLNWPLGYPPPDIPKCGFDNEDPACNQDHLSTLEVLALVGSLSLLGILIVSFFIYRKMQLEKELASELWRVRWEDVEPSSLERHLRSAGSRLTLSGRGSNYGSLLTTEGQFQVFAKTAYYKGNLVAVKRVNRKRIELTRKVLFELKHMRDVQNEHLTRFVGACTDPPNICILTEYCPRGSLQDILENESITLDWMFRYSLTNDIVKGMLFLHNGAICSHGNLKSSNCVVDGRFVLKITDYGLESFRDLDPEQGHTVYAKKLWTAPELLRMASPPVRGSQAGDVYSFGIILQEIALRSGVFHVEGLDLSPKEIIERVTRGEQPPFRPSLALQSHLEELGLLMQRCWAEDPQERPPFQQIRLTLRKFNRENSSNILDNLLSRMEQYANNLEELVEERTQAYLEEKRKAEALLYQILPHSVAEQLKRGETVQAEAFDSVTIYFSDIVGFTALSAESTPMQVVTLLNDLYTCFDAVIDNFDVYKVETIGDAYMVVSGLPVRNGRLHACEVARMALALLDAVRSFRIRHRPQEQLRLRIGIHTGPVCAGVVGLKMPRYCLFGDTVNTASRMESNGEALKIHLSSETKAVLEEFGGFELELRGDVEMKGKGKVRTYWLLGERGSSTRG
Chain of Atrial natriuretic peptide receptor 2 (Homo sapiens) (P20594 whole entry, looked up): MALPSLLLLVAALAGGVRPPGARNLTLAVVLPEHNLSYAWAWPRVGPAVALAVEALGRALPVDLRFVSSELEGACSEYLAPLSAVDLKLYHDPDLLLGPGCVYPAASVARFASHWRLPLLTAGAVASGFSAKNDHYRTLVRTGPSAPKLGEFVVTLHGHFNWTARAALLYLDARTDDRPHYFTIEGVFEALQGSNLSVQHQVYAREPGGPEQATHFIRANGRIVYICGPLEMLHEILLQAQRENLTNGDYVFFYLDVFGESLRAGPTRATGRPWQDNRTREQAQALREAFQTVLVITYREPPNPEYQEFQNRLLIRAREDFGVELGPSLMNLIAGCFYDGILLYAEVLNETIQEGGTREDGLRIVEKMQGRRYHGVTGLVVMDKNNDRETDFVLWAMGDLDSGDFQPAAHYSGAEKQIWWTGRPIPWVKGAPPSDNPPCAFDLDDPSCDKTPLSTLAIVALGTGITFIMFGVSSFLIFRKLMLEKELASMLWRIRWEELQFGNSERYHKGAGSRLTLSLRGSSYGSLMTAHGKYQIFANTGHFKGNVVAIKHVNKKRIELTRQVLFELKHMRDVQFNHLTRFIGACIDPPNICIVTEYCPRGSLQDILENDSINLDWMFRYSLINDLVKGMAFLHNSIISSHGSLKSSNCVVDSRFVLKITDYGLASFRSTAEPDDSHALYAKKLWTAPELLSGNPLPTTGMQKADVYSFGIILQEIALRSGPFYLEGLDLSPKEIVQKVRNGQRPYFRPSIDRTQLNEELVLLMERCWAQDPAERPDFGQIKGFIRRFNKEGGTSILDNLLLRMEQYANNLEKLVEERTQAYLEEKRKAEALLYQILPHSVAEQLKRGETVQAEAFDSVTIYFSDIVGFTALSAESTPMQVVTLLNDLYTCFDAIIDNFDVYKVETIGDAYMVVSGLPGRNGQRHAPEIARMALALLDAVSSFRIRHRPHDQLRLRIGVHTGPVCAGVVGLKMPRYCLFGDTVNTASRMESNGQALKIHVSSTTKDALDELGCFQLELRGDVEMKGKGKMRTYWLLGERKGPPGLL
Chain of Parathyroid hormone/parathyroid hormone-related peptide receptor (Homo sapiens) (Q03431 whole entry, looked up): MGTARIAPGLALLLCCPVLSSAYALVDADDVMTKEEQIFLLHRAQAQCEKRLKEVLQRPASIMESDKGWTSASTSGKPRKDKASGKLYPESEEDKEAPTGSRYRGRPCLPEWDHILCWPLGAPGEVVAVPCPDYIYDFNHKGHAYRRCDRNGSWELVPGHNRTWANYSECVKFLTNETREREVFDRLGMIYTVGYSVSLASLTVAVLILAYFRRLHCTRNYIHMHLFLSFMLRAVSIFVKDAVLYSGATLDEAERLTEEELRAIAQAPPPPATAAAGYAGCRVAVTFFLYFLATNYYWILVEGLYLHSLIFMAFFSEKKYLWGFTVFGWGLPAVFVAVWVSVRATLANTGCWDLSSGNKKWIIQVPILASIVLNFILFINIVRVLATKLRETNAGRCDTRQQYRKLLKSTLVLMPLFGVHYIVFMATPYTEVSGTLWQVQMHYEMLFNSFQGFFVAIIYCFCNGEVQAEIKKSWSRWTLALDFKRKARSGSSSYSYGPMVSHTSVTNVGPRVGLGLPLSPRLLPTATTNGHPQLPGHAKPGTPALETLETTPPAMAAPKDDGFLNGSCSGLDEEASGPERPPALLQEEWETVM
T1 sequence (P78324 whole entry, looked up, the tested form may be a part): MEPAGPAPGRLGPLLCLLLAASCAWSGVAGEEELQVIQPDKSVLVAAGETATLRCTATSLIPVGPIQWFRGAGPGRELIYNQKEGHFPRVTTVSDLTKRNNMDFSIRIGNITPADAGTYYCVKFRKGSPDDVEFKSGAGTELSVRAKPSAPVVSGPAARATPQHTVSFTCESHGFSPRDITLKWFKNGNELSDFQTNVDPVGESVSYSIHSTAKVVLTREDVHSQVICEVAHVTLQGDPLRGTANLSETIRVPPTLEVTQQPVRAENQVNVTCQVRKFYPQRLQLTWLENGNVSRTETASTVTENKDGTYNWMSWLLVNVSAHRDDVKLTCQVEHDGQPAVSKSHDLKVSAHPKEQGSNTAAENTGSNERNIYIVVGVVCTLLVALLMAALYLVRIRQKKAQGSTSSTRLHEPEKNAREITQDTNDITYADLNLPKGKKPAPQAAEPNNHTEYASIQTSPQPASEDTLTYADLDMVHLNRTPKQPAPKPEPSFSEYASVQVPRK
T1 sequence (Q08722 whole entry, looked up, the tested form may be a part): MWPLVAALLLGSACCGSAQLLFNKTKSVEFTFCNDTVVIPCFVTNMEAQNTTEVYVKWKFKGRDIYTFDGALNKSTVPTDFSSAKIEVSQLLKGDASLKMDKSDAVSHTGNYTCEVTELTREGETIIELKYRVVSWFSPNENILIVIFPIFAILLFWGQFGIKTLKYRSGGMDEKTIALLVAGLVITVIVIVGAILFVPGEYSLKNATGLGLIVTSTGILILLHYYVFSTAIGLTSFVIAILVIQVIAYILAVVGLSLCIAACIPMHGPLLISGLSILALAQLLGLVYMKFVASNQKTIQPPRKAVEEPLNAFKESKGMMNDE

As to `NCCCCCC(=O)O`, the Potency result in [1], in experiment [2], in experiment [3], in experiment [4], in experiment [7] and in experiment [8] was “inactive” each time. The Potency entry in [9] and in experiment [10] was “inactive” each time. Further, the result in experiment [5] and in [6] was inactive.

For the compound `O=C1N(c2ccccc2)c2ccccc2C1(Cc1ccncc1)Cc1ccncc1`, the Potency entry in experiment [1], in experiment [2], in [4], in experiment [7], in experiment [8] and in experiment [9] was “inactive” throughout. In experiment [10], the Potency result is “inactive”. Also, the result in experiment [5] and in [6] was inactive.

`CCN1CCCC1CNC(=O)c1cc(S(=O)(=O)CC)c(N)cc1OC` (centres undefined): the Potency entry in experiment [1], in experiment [2], in experiment [3], in [4], in experiment [7] and in experiment [8] was “inactive” in each case. Besides, the Potency entry in experiment [9] and in experiment [10] was “inactive” each time. Also, the outcome in [5] and in [6] was inactive.

As for `COC(=O)Nc1nc2ccc(C(=O)c3cccs3)cc2[nH]1`, the Potency result in [1], in experiment [2], in experiment [7] and in experiment [8] was “inactive” throughout. For the same compound, the Potency in experiment [4] was 235 nM (active) and inactive; in [9], 46.6 nM (active) and 236 nM (active); in experiment [10], 11.8 nM (active) and 106 nM (active). Besides, in experiment [5], the result was inactive.

For `CCc1cccc2c3c([nH]c12)C(CC)(CC(=O)O)OCC3` (centres undefined), the Potency entry in experiment [1], in experiment [2], in experiment [3], in [4], in [7] and in experiment [8] was “inactive” each time. In addition, the Potency result in experiment [9] and in experiment [10] was “inactive” each time. The result in experiment [5] and in experiment [6] was inactive.

With `Nc1nc2c(ncn2COC(CO)CO)c(=O)[nH]1`, the Potency entry in experiment [1], in [2], in experiment [3], in experiment [4], in experiment [7] and in experiment [8] was “inactive” throughout. Besides, the Potency result in experiment [9] and in experiment [10] was “inactive” throughout. Besides, the result in [5] and in experiment [6] was inactive.

As for `CC(COc1ccccc1)N(CCCl)Cc1ccccc1` (centres undefined), the Potency entry in experiment [1], in experiment [2], in experiment [3], in experiment [4], in [8] and in experiment [9] was “inactive” each time. Besides, in experiment [10], the Potency result is “inactive”.

On to `CCOC(=O)C(C)(C)Oc1ccc(Cl)cc1`, for which the Potency result in experiment [1], in experiment [2], in experiment [3], in [4], in [7] and in experiment [8] was “inactive” in each case. In addition, the Potency result in experiment [9] and in [10] was “inactive” throughout. The result in experiment [5] and in [6] was inactive.

For `CN1CCC(=C2c3ccccc3C=Cc3ccccc32)CC1`, the Potency entry in [1], in experiment [2], in experiment [4], in experiment [7], in experiment [8] and in [9] was “inactive” each time. In experiment [10], the Potency entry is “inactive”. Also, the Potency in experiment [3] is 11.7 µM (active). The outcome in [5] was inactive.

For `O=c1c(-c2ccc(O)cc2)coc2cc(O)cc(O)c12`, the Potency result in experiment [1], in [2], in experiment [3], in [4], in experiment [7] and in [8] was “inactive” throughout. In addition, the Potency entry in experiment [9] and in experiment [10] was “inactive” each time. The result in experiment [5] and in [6] was inactive.

On to `CN1C(C(=O)Nc2ccccn2)=C(O)c2ccccc2S1(=O)=O`, for which the Potency result in experiment [1], in [2], in experiment [3], in experiment [4], in [7] and in experiment [8] was “inactive” each time. The Potency result in [9] and in [10] was “inactive” in each case. Further, the result in [5] was inactive.

In the case of `O=C(c1ccc(F)cc1)C1CCN(CCn2c(=O)[nH]c3ccccc3c2=O)CC1`, the Potency entry in [1], in [2], in [3], in experiment [4], in experiment [7] and in experiment [8] was “inactive” throughout. Further, the Potency entry in experiment [9] and in [10] was “inactive” in each case. Besides, the outcome in experiment [5] and in [6] was inactive.

Turning to `CC(C)(Oc1ccc(C2CC2(Cl)Cl)cc1)C(=O)O` (centres undefined), the Potency result in experiment [1], in experiment [2], in experiment [3], in experiment [4], in experiment [7] and in experiment [8] was “inactive” throughout. The Potency result in [9] and in [10] was “inactive” throughout. Also, the result in [5] and in [6] was inactive.

On to `CN(C)CCC=C1c2ccccc2C=Cc2ccccc21`, for which the Potency entry in experiment [1], in experiment [4], in experiment [7], in experiment [8], in experiment [9] and in [10] was “inactive” throughout. Besides, in experiment [3], the Potency is 16.5 µM (active). Besides, the outcome in experiment [5] and in experiment [6] was inactive.

Regarding `COc1ccccc1N1CCN(CC(O)COc2cccc3ccccc23)CC1` (centres undefined), the Potency result in experiment [1], in [3], in [4], in experiment [7], in experiment [8] and in [10] was “inactive” each time. Besides, the outcome in [5] and in [6] was inactive.

`CC12CC3CC(C)(C1)CC(N)(C3)C2`: the Potency entry in experiment [1], in experiment [3], in experiment [4], in experiment [8] and in experiment [9] was “inactive” throughout. Also, the outcome in [5] and in experiment [6] was inactive.

For the compound `NCCS(=O)(=O)O`, the Potency entry in experiment [1], in experiment [3], in experiment [4], in [7], in experiment [8] and in experiment [9] was “inactive” throughout. Moreover, the Potency result in [10] is “inactive”. Also, the outcome in experiment [5] and in experiment [6] was inactive.

In the case of `CC(C)NCC(O)c1ccc(O)c(O)c1` (centres undefined), the Potency entry in experiment [2], in experiment [3], in [4], in [7] and in [9] was “inactive” each time. For the same compound, the result in experiment [5] and in experiment [6] was inactive. In [8], the Potency was 0.0119 µM (active).

On to `C[C@](N)(Cc1ccc(O)c(O)c1)C(=O)O`, for which the Potency entry in experiment [1], in [3], in [4], in experiment [7], in [8] and in experiment [9] was “inactive” each time. Moreover, the Potency result in experiment [10] is “inactive”. The outcome in experiment [5] and in [6] was inactive.

For `O=C(CCCN1CCC(O)(c2ccc(Cl)cc2)CC1)c1ccc(F)cc1`, the Potency entry in experiment [1], in experiment [3], in experiment [4], in experiment [7], in experiment [8] and in experiment [9] was “inactive” throughout. For the same compound, the Potency result in experiment [10] is “inactive”. In addition, the result in [5] and in experiment [6] was inactive.

Turning to `OCCN(CCO)c1nc(N2CCCCC2)c2nc(N(CCO)CCO)nc(N3CCCCC3)c2n1`, the Potency entry in experiment [1], in experiment [3], in experiment [4], in experiment [7], in [8] and in experiment [9] was “inactive” in each case.

As for `NC(=O)NO`, the Potency result in [1], in experiment [3], in experiment [4], in [7], in experiment [8] and in experiment [10] was “inactive” in each case. Moreover, the outcome in [5] and in experiment [6] was inactive.

For `COc1ccccc1OCCNCC(O)COc1cccc2[nH]c3ccccc3c12` (centres undefined), the Potency result in [1], in [3], in experiment [4], in experiment [7], in [8] and in [9] was “inactive” each time. The Potency result in [10] is “inactive”. The result in [5] and in [6] was inactive.
